Here are results for 21 compounds from PubChem BioAssay (NCI).

The panel holds about 79,000 compounds, 15% with a hit somewhere; the sample as a whole holds those more often. Values without a mark were called inactive. Activity calls are given as the source filed them. Cut-off read from the data, not from the text of the source: active = growth inhibition above about 70%; inactive = the rest.

Assay [1] can be described thus: NCI Yeast Anticancer Drug Screen. Data for the rad50 strain (AID 155).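 Note: 0% = growth of vehicle-only cultures of the same strain.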 The settings on record: S. cerevisiae rad50 strain growth inhibition; at 50.0 µM; active compounds read high. In short, it runs like this: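 Genetically altered yeast (DNA repair pathway); compound treatment; growth inhibition vs vehicle ctrl.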
Assay [2] in a line: NCI Yeast Anticancer Drug Screen. Data for the mec2-1 strain (AID 157). The settings on record: S. cerevisiae mec2-1 strain, at 50.0 µM, active compounds read high. Summed up: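 mec2-1 yeast strain, carrying an alteration in DNA damage repair or cell cycle control, was exposed to compounds; growth inhibition was measured relative to vehicle-treated controls.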
A short description of assay [3]: NCI Yeast Anticancer Drug Screen. Data for the sgs1 mgt1 strain (AID 161).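 Note: 0% = growth of cultures given vehicle only.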 The following applies: S. cerevisiae sgs1 mgt1 strain, at 50.0 µM, active compounds read high. Summed up:
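Yeast cells carrying a defined DNA-repair defect were exposed to test compounds. Growth inhibition was measured relative to vehicle-treated controls.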

Assay [4] is described as follows: NCI Yeast Anticancer Drug Screen. Data for the cln2 rad14 strain (AID 165).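 Note: 0% = growth equal to vehicle treated cultures.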 The following applies: S. cerevisiae cln2 rad14 strain, at 50.0 µM, active compounds read high. In short, it runs like this: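 Yeast carrying cln2 and rad14 alterations (cell cycle control and DNA damage repair) were exposed to compounds. Growth inhibition was measured against vehicle-treated controls.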

Assay [5] is described as follows: NCI Yeast Anticancer Drug Screen. Data for the bub3 strain (AID 167). The following applies: S. cerevisiae bub3 mutant strain, at 50.0 µM, active compounds read high. In short, it runs like this:
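Yeast carrying a defined mutation is treated with each compound, and growth is compared with that of vehicle-exposed cells to give inhibition.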

A short description of assay [6]: NCI Yeast Anticancer Drug Screen. Data for the mlh1 rad18 strain (AID 175). The settings on record: S. cerevisiae mlh1 rad18 strain growth inhibition; at 50.0 µM; active compounds read high. Summed up:
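Growth inhibition of the yeast strain was measured after compound exposure and expressed relative to vehicle-treated controls. The strain carries defined defects in DNA damage repair.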

With `COC(=O)C(N)CSc1ccc([N+](=O)[O-])cc1[N+](=O)[O-]` (stereo unspecified), the growth inhibition is 37.5% in assay [1]; 39.5% in assay [2]; 40.2% in assay [3]; 25.1% in assay [4]; 16.1% in assay [5]; 48.9% in assay [6].
Take `NC(=S)N/N=C/c1ccco1`: the growth inhibition in assay [1] is -26.2%; in assay [2], -11.3%; in assay [3], -18.3%; in assay [4], -67.2%; in assay [5], -23.9%; in assay [6], -8.2%.
Turning to `O=CC(O)C(O)C(O)C(O)COC1OC(CO)C(O)C(O)C1O` (stereo unspecified), the growth inhibition is 22.6% in assay [1]; -11.7% in assay [2]; 21.2% in assay [3]; 8% in assay [4]; 23% in assay [5]; 11.1% in assay [6].
On to `Cc1cc([N+](=O)[O-])c(Cl)cc1Cl`, for which the growth inhibition was -22.8% in assay [1]; 25.3% in assay [2]; -9.35% in assay [3]; 26.5% in assay [4]; 12.2% in assay [5]; 5.5% in assay [6].
As to `CCC(=O)N1C(=O)OCC1C(C)C` (stereo unspecified), the growth inhibition was -2.8% in assay [1]; -21.4% in assay [2]; -22.3% in assay [3]; 13.1% in assay [4]; -9.35% in assay [5]; 14.8% in assay [6].
Turning to `Cc1nc(N)sc1C(=O)/C=C\c1ccc2c(c1)OCO2`, the growth inhibition in assay [1] is 21.4%; in assay [2] it was -3.2%; in assay [3] it was 23.4%; in assay [4], 10.3%; in assay [5] it was 5.2%; in assay [6], 35.4%.
Take `COC(=O)C1=CN(c2ccccc2)C(=O)C1`: the growth inhibition in assay [1] was 5.5%; in assay [2], -14.3%; in assay [3], -6.95%; in assay [4], -26.1%; in assay [5], -8.7%; in assay [6] it was 7.45%.
For the compound `CCOC(=O)NN1C(=O)c2cccc3c([N+](=O)[O-])ccc(c23)C1=O`, the growth inhibition in assay [1] is 86.2% (active); in assay [2], 61.9%; in assay [3] it was 93.5% (active); in assay [4], 88.4% (active); in assay [5] it was 78.3% (active); in assay [6], 85.8% (active).
Regarding `CC1(C(=O)O)C2CCC(C2)C1C(=O)O` (stereo unspecified), the growth inhibition in assay [1] was 11.8%; in assay [2] it was 5.8%; in assay [3], -2.7%; in assay [4] it was -46.1%; in assay [5], 3.7%; in assay [6], 3.35%.
For `CC(=Nc1ccccc1)NO`, the growth inhibition in assay [1] is 1.9%; in assay [2], 14%; in assay [3] it was 3.7%; in assay [4], 3.5%; in assay [5], -8.1%; in assay [6] it was 2.1%.
In the case of `Cc1ccccc1NC(=S)N1CCOCC1`, the growth inhibition in assay [1] is -4.55%; in assay [2], 14.4%; in assay [3] it was -10.8%; in assay [4], -68.6%; in assay [5], 14.2%; in assay [6] it was -6.35%.
Regarding `CCCCCCCCCCP(=O)(O)CCCCCCCCCC`, the growth inhibition is 8.3% in assay [1]; -3.8% in assay [2]; 9.9% in assay [3]; -144% in assay [4]; 21.7% in assay [5]; -16.3% in assay [6].
In the case of `CCCC(C)C(=O)OC(C)CC(C)C` (stereo unspecified), the growth inhibition is 31% in assay [1]; 15.9% in assay [2]; 21.9% in assay [3]; -0.75% in assay [4]; 20.9% in assay [5]; 15.6% in assay [6].
Turning to `CCNc1cc2oc(=O)cc(C)c2cc1C`, the growth inhibition was -30.7% in assay [1]; -22.5% in assay [2]; -11.4% in assay [3]; 8.05% in assay [4]; -19% in assay [5]; -28.2% in assay [6].
Regarding `CCCCCCCCCCCOC(=O)CCl`, the growth inhibition in assay [1] was 1.4%; in assay [2], -13%; in assay [3], -16.9%; in assay [4], -12.3%; in assay [5], -12.8%; in assay [6], -7.4%.
For the compound `NC(=S)n1nc(-c2ccccc2)c(N=Nc2ccccc2[N+](=O)[O-])c1-c1ccccc1`, the growth inhibition in assay [1] is 13.2%; in assay [2], 2.5%; in assay [3], -3.15%; in assay [4], -35.6%; in assay [5], 3.6%; in assay [6], 9.45%.
As to `CCN1CC(O)Cc2ccccc21` (stereo unspecified), the growth inhibition in assay [1] was -3.55%; in assay [2] it was 8.55%; in assay [3], 11.2%; in assay [4], 1.4%; in assay [5] it was -8.35%; in assay [6], -3.5%.
As to `CCCCN(CCCC)CC(O)c1cc(-c2ccc(Cl)cc2)nc2cc(OC)c(OC)cc12` (stereo unspecified), the growth inhibition in assay [1] was 99% (active); in assay [2] it was 99.6% (active); in assay [3] it was 99.7% (active); in assay [4], 98.8% (active); in assay [5], 51.8%; in assay [6] it was 69.9%.
For the compound `O=C(Nc1cccc(F)c1)Oc1ccc(OCc2ccccc2)cc1`, the growth inhibition in assay [1] was 3.8%; in assay [2] it was 6.6%; in assay [3], 9.9%; in assay [4], 8.7%; in assay [5], 17.9%; in assay [6], 16%.
Turning to `O=C(O)CCS(=O)(=O)CCC(=O)O`, the growth inhibition was -8.4% in assay [1]; 0.8% in assay [2]; -21.4% in assay [3]; -30% in assay [4]; 8.6% in assay [5]; 22.8% in assay [6].
`Oc1ccc(Cl)cc1C1=NC(/N=C\c2ccccc2)=NC(c2ccccc2)C1` (stereo unspecified): the growth inhibition in assay [1] was -0.7%; in assay [2], -4.05%; in assay [3], -43%; in assay [4], -8.1%; in assay [5] it was -36.8%; in assay [6], -45%.
